Measurements reported in PubChem BioAssay (Tox21).
Several values for one entry are separate records, joined by “and”; a condition that tells them apart may be missing. Identical values can stand only once. Inconclusive results are not listed. Some structures have more than one record in an assay (separate samples or runs), and their calls can disagree. Activity calls are given as the source filed them. Unless noted, calls follow the shape of the dose curve; as a rule, active = well fitted curve in the direction sought with a large enough effect in the repeat runs; inconclusive = weak or mixed curves; inactive = no such curve, though single readings can be large; an effect the other way counts as inactive or inconclusive.

Key:
[1] = qHTS assay to identify small molecule agonists of the estrogen receptor alpha (ER-alpha) signaling pathway in the presence of an antagonist - cell viability counter screen (AID 1259386);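 also: cells exposed to compounds for 22 h at 37 °C before the viability read; nearly all actives have a fitted effect of over 30% in size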; also: potency is read from the fitted curve at half-maximal effect
In short: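 The test measures whether compounds kill ER-alpha reporter cells (VM7Luc4E2) under antagonist co-treatment (ICI-182,780, 10.0nM). Fluorescence from CellTiter-Fluor is read after a 22hr exposure.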

[2] = molecular target: Progesterone receptor (Homo sapiens) (UniProt P06401); test: qHTS assay to identify small molecule agonists of the progesterone receptor (PR) signaling pathway (AID 1346784; calls by dose curve; also: nearly all actives have a fitted effect of over 30% in size)
Progesterone receptor (Homo sapiens), sequence (P06401 whole entry, looked up): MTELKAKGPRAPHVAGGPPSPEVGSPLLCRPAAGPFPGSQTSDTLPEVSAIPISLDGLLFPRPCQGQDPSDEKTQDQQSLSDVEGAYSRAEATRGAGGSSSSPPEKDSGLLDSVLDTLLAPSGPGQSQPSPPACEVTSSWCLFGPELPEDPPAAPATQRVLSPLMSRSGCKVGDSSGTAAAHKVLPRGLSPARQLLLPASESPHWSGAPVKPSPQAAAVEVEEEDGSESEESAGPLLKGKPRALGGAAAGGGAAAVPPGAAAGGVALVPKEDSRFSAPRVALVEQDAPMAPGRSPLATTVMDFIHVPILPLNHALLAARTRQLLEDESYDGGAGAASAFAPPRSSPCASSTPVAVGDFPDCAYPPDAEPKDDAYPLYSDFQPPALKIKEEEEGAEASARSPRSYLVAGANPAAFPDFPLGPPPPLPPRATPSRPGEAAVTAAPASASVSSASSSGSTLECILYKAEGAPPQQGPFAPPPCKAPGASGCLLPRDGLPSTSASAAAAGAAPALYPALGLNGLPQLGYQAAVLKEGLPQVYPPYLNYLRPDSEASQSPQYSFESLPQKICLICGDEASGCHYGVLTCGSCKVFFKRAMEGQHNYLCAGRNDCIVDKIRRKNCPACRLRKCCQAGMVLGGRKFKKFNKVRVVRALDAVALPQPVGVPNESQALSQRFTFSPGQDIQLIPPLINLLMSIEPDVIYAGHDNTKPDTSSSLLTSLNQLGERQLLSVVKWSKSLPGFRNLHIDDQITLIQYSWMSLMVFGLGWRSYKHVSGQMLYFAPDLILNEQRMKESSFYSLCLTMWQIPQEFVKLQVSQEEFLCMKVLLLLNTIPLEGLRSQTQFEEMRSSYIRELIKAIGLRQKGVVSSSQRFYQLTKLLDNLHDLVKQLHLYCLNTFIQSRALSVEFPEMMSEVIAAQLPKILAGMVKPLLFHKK
In short: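 Beta-lactamase reporter read-out: after 16 hr compound treatment at 37C and a further 2 hr at room temperature with LiveBLAzer B/G FRET substrate, fluorescence was measured in PR-UAS-bla HEK 293T cells grown in 2% charcoal-stripped serum.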

[3] = molecular target: Progesterone receptor (Homo sapiens) (UniProt P06401); test: qHTS assay to identify small molecule antagonists of the progesterone receptor (PR) signaling pathway (AID 1346795; active = well fitted inhibition curve with a large enough effect in the signal ratio in the repeat runs, not every such curve was filed as active; the % refers to the signal ratio; also: potency is read from the fitted curve at half-maximal effect)
In short: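 Read-out is fluorescence from the LiveBLAzer B/G FRET substrate, cleaved by a UAS-controlled beta-lactamase in PR-UAS-bla HEK293T cells after 16 hr exposure to compound plus 1 nM promegestone (final), followed by 2 hr at room temperature.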

[4] = qHTS assay to identify small molecule antagonists of the progesterone receptor (PR) signaling pathway - cell viability counter screen (AID 1346798); also: nearly all actives have a fitted effect of over 50% in size; also: potency is read from the fitted curve at half-maximal effect
In short: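 HEK293T PR-UAS-bla, 2% charcoal-stripped FBS; 4 hr pre-plate; cpd + R5020, 16 h 37C; LiveBLAzer read first; then CellTiter-Glo 30 min RT, luminescence.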

[5] = qHTS assay to identify small molecule agonists of the progesterone receptor (PR) signaling pathway - cell viability counter screen (AID 1346799; calls by dose curve; also: nearly all actives have a fitted effect of over 45% in size; also: potency is read from the fitted curve at half-maximal effect)
In short: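 Luminescence from CellTiter-Glo, added after the beta-lactamase FRET read in the same wells, gave cytotoxicity in PR-UAS-bla HEK293T cells treated with compounds for 16 hr at 37C.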

[6] = qHTS assay to identify small molecule agonists of the TGF-beta/Smad signaling pathway - cell viability counter screen (AID 1346829); also: top concentration of the series differs between compounds; nearly all actives have a fitted effect of over 45% in size
In short: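 CellTiter-Glo luminescence readout; SBE-bla HEK 293T cells, overnight plating, compound 5 hr at 37 C/5% CO2, then bla substrate 2 hr RT, then CellTiter-Glo 30 min RT.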

[7] = qHTS assay to identify small molecule agonists of the TGF-beta/Smad signaling pathway (AID 1346859; active = well fitted activation curve with a large enough effect in the signal ratio in the repeat runs, not every such curve was filed as active; the % refers to the signal ratio; also: series mostly up to about 77 µM)
In short: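 SBE-bla HEK 293T, 4,000 cells/well, plated o/n; cpd in DMSO, 5 hr, 37 C/5% CO2; B/G FRET substrate 2 hr RT; ex 405, em 460/530 nm.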

[8] = molecular target: Thyrotropin-releasing hormone receptor (Homo sapiens) (UniProt P34981); test: qHTS assay to identify small molecule antagonists of the thyrotropin-releasing hormone receptor (TRHR) signaling pathway (AID 1346877; active = well fitted inhibition curve with a large enough effect in the repeat runs, not every such curve was filed as active; also: series mostly up to about 51 µM)
Thyrotropin-releasing hormone receptor (Homo sapiens), sequence (P34981 whole entry, looked up): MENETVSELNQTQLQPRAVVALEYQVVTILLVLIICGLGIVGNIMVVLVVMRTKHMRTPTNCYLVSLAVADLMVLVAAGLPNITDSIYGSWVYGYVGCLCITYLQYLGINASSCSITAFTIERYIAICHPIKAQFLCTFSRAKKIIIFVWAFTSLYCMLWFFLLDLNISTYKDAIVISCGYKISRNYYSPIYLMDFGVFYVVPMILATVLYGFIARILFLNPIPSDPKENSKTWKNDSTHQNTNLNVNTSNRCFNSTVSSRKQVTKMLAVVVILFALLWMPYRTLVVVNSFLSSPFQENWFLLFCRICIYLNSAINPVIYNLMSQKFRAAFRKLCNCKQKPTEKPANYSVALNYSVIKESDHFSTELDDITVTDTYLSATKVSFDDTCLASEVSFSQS
In short: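 Overnight-plated (18 h, 37 °C) HEK293 cells expressing TRHR were dye-loaded 2 h, treated with compound, then stimulated with TRH at 1 nM final. Fluorescence intensity was captured every second for 3 min.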

[9] = molecular target: Thyrotropin-releasing hormone receptor (Homo sapiens) (UniProt P34981); test: qHTS assay to identify small molecule agonists of the thyrotropin-releasing hormone receptor (TRHR) signaling pathway (AID 1346891; calls by dose curve; also: potency is read from the fitted curve at half-maximal effect; as to activation: series mostly up to about 58 µM)
In short: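 Intracellular calcium rise, read as fluorescence every second for 3 min, served as the agonist signal in dye-loaded HEK293 cells expressing TRHR; each compound ran at 15 concentrations in triplicate.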

[10] = qHTS assay to identify small molecule antagonists of the TGF-beta/Smad signaling pathway - cell viability counter screen (AID 1346824); also: nearly all actives have a fitted effect of over 50% in size
In short: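 SBE-bla HEK 293T cells were plated overnight at 37 C, then given compounds in DMSO plus TGF-beta1 (added as 0.25 ng/mL solution) for 5 hr. After the bla read, CellTiter-Glo was added to the same wells and luminescence read after 30 min at room temperature.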

Measured: Potency

S=C(NC1CCCCC1)NC1CCCCC1
active: [3] 3.44 µM | [4] 6 µM and 3.86 µM | [5] 7.7 µM
inactive: [1] | [2] | [6] | [7]

CCCCC(CC)COCC1CO1 (stereo not given)
not listed: [10]
inactive: all other assays above

CCOCCOCCO
inactive: all assays above

CCCCC/C=C/C=C/C=O
inactive: all assays above

COc1ccc(C(=O)CC(=O)c2ccc(C(C)(C)C)cc2)cc1
not listed: [10]
inactive: all other assays above

O=C(c1ccccc1)c1ccc(O)cc1O
active: [3] 15.7 µM and 19.3 µM | [4] 49.5 µM
not listed: [5]
inactive: all other assays above

Nc1ccc(Cl)cc1Cl
not listed: [8] | [9] | [10]
inactive: all other assays above

CCCCC(CC)COP(=O)(OCC(CC)CCCC)OCC(CC)CCCC (stereo not given)
not listed: [10]
inactive: all other assays above

CC(C(=O)O)c1cccc(C(=O)c2ccccc2)c1 (stereo not given)
not listed: [7] | [10]
inactive: all other assays above

CC1=CC2C3CC(C=C3C)C2C1 (stereo not given)
not listed: [8] | [9] | [10]
inactive: all other assays above

CC(C)OC=O
not listed: [10]
inactive: all other assays above

Oc1ccc(O)cc1
not listed: [10]
inactive: all other assays above

O=C(/C=C/c1ccccc1)OCc1ccccc1
not listed: [10]
inactive: all other assays above

Cc1cccc([N+](=O)[O-])c1C
not listed: [10]
inactive: all other assays above

COc1c(Cl)c(Cl)c(Cl)c(Cl)c1Cl
not listed: [10]
inactive: all other assays above

CC1=CCC(C(C)(C)O)CC1 (stereo not given)
not listed: [10]
inactive: all other assays above

CN(C)C(=N)N=C(N)N
not listed: [10]
inactive: all other assays above

C[Si](C)(C)O[Si](C)(C)C
not listed: [10]
inactive: all other assays above

CC(C)OC(=O)C(C)(C)Oc1ccc(C(=O)c2ccc(Cl)cc2)cc1
active: [3] 17.2 µM and 21.1 µM
not listed: [5] | [8] | [9]
inactive: all other assays above

OCCO
not listed: [10]
inactive: all other assays above

CN(C)CCC=C1c2ccccc2CCc2ccccc21
active: [3] 54.5 µM | [4] 61.1 µM and 30.6 µM and 16.8 µM | [5] 54.5 µM and 15.4 µM and 16.8 µM
not listed: [10]
inactive: all other assays above

CC(C)OB(OC(C)C)OC(C)C
not listed: [8] | [9] | [10]
inactive: all other assays above

CC(C)=CCC/C(C)=C\CO
not listed: [5] | [8] | [9]
inactive: all other assays above

CCCC(=O)O
not listed: [10]
inactive: all other assays above

Cc1c(C(N)=O)cc([N+](=O)[O-])cc1[N+](=O)[O-]
not listed: [8] | [9] | [10]
inactive: all other assays above

CC(=O)c1ccccn1
not listed: [10]
inactive: all other assays above

O=C1OC2(c3cc(Br)c(O)c(Br)c3Oc3c2cc(Br)c(O)c3Br)c2c(Cl)c(Cl)c(Cl)c(Cl)c21
active: [1] 24.4 µM and 13.2 µM | [9] 15.5 µM and 23.6 µM
not listed: [10]
inactive: all other assays above

C=C(C)C1CC=C(C)CC1 (stereo not given)
not listed: [8] | [9] | [10]
inactive: all other assays above

CC(CCC(=O)O)(c1ccc(O)cc1)c1ccc(O)cc1
not listed: [10]
inactive: all other assays above

c1cc(N(CC2CO2)CC2CO2)ccc1OCC1CO1 (stereo not given)
active: [1] 54.5 µM | [3] 48.6 µM
not listed: [4]
inactive: all other assays above

Nc1ccc(Nc2ccccc2)cc1
active: [1] 30.6 µM and 19.3 µM
not listed: [3]
inactive: all other assays above

O=C(COc1ccc(Cl)cc1)N1CCN(Cc2ccc3c(c2)OCO3)CC1
active: [3] 54.5 µM
not listed: [5] | [10]
inactive: all other assays above

O=C(Nc1ccc(Cl)cc1)Nc1ccc(Cl)c(Cl)c1
inactive: [2] | [10] | [6] | [7]
inactive and 33.5 µM (active): [1]

Nc1ncn([C@@H]2O[C@H](CO)[C@@H](O)[C@H]2O)c(=O)n1
not listed: [2] | [3]
inactive: all other assays above

CCOC(=O)C(C#N)=C(c1ccccc1)c1ccccc1
not listed: [3] | [8] | [9]
inactive: all other assays above

c1ccc2sc(SSN3CCOCC3)nc2c1
not listed: [3] | [10]
inactive: all other assays above

CN(C)c1nc(N(C)C)nc(N(C)C)n1
not listed: [2] | [3]
inactive: all other assays above

O=[N+]([O-])c1ccc2c(c1)Cc1ccccc1-2
not listed: [3] | [8] | [9]
inactive: all other assays above

Brc1cc(Oc2cc(Br)c(Br)c(Br)c2Br)c(Br)c(Br)c1Br
2.18 µM (active) and inactive: [5]
not listed: [4]
inactive: all other assays above

C#C[C@]1(O)CC[C@H]2[C@@H]3CCC4=Cc5oncc5C[C@]4(C)[C@H]3CC[C@@]21C
inactive: [1] | [6] | [7] | [8] | [9]
active: [3] 0.0611 µM | [4] 38.6 µM

CC(C)Oc1ccc2c(=O)c(-c3ccccc3)coc2c1
inactive: [1] | [2] | [3] | [10] | [6] | [7]

NNc1ccc(C(=O)O)cc1
not listed: [2] | [3]
inactive: all other assays above

O=C(O)c1ccccc1Nc1cccc(C(F)(F)F)c1
inactive: [1] | [2] | [6] | [7] | [8] | [9]

Cc1c(OCC(F)(F)F)ccnc1CS(=O)c1nc2ccccc2[nH]1 (stereo not given)
inactive: [2] | [6] | [7] | [8] | [9]

C[C@]12CCC(=O)C=C1CC[C@@H]1[C@@H]2C(=O)C[C@@]2(C)[C@H]1CC[C@]2(O)C(=O)CO
active: [3] 11.9 µM
not listed: [2] | [8] | [9]
inactive: all other assays above

CCCc1c(OCCCCc2nn[nH]n2)ccc(C(C)=O)c1O
not listed: [3] | [7] | [10]
inactive: all other assays above

CC(=O)C1(C)CC2=C(CCCC2(C)C)CC1C (stereo not given)
not listed: [2] | [3]
inactive: all other assays above

COC(=O)C1=C(C)NC(C)=C(C(=O)OCCN(C)Cc2ccccc2)C1c1cccc([N+](=O)[O-])c1 (stereo not given)
active: [1] 54.2 µM and 18.8 µM | [4] 30.5 µM | [5] 30.5 µM
not listed: [3] | [10]
inactive: all other assays above

CNCCCC12CCC(c3ccccc31)c1ccccc12
19.3 µM (active) and inactive: [5]
active: [4] 13.7 µM and 26.6 µM
not listed: [3]
inactive: all other assays above

Cc1cccc(N(C)C(=S)Oc2ccc3ccccc3c2)c1
inactive: [1] | [2] | [4] | [10] | [6] | [7]

COC(=O)Nc1nc2ccc(S(=O)c3ccccc3)cc2[nH]1 (stereo not given)
not listed: [3]
inactive: all other assays above

O=C=Nc1ccc(Cc2ccc(N=C=O)cc2)cc1
not listed: [3] | [8] | [9]
inactive: all other assays above

O=C1c2cccc(O)c2C(=O)c2c(O)cccc21
not listed: [1]
inactive: all other assays above

COc1cc([C@@H]2c3cc4c(cc3[C@H](O)[C@H]3COC(=O)[C@H]23)OCO4)cc(OC)c1OC
not listed: [3] | [4] | [5]
inactive: all other assays above

COc1cccc2c1C(=O)c1c(O)c3c(c(O)c1C2=O)C[C@@](O)(C(=O)CO)C[C@@H]3O[C@H]1C[C@H](N)[C@H](O)[C@H](C)O1
active: [1] 24.3 µM and 29.8 µM | [3] 2.73 µM and 9.44 µM
inactive: [6] | [7] | [8] | [9]

O=C(c1ccc(OCCN2CCCCC2)cc1)c1c(-c2ccc(O)cc2)sc2cc(O)ccc12
inactive: [10] | [6]
active: [1] 54.5 µM and 30.6 µM | [3] 30.6 µM and 29.8 µM | [4] 61.2 µM and 61.1 µM and 26.6 µM | [5] 48.6 µM and 68.6 µM and 29.8 µM
